# Screens from PubChem BioAssay.
# HIV Env fusion – inhibitors of HIV Env-mediated cell fusion. HeLa-JRFL Env/CEM21 cell fusion, luciferase. 360,000 compounds, 1.1% hits. inhibition, % at 12.3 µM;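 active = mean replicate inhibition score of at least 50 and every replicate individually at or above 50; inconclusive = only one of the two criteria met; inactive = mean below 50 and not all replicates reaching 50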;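 note: 0% = plate neutral controls and 100% = maraviroc near 300 nM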
# CFTR F508del cor – correctors of CFTR F508del function in bronchial epithelial cells | CFBE cells, YFP halide quenching; stimulated with forskolin plus potentiator P3; % fluorescence drop versus neutral controls | activity (quench increase), % at 7.58 µM | 350,000 compounds, 0.36% hits;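 active = mean added fluorescence quench of at least 8% versus neutral control, with both replicates also reaching 8%; inconclusive = only one of the mean or replicate conditions met; inactive = mean below 8% and not both replicates reaching 8%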;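 note: cells transiently co-express mutant CFTR-F508del with the halide-sensitive YFP; corrector assay measuring rescue of mutant channel to the surface after 24 h compound exposure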
# NSD2 inh – inhibitors of human histone methyltransferase NSD2; O96028; NSD2 peptide methylation, AlphaScreen, 120 min; inhibition, % at 12.5 µM; 310,000 compounds, 0.54% hits; in the data active = inhibition above about 50%
# PglD inh – inhibitors of Campylobacter jejuni PglD acetyltransferase; AID 602405; inhibition, % at 12.5 µM; 360,000 compounds, 0.098% hits; purified PglD enzyme, DTNB colorimetric CoA detection; in the data active = inhibition above about 16%, passing the limit was not always enough; inconclusive = no clear call, values can overlap the other calls
# CASP6 VEID inh – blocks human caspase-6 cleavage activity; P55212; purified caspase-6, Z-VEID-R110 cleavage fluorescence; inhibition, % at 12.5 µM; 350,000 compounds, 0.53% hits; AID 686996;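 active = mean inhibition across replicates at least about 35%, with every replicate also reaching that limit, limit read from the data; inconclusive = only one of the two criteria met; inactive = neither criterion met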;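 note: 0% = median of neutral control wells and 100% = no fluorescence left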
# Target sequence (P55212 24-179 limits assumed): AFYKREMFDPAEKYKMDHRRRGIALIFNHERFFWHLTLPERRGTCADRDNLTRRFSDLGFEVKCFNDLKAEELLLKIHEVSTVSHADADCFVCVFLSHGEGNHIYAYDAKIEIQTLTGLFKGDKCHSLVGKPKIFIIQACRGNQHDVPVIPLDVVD
# Target sequence (P55212 194-293 limits assumed): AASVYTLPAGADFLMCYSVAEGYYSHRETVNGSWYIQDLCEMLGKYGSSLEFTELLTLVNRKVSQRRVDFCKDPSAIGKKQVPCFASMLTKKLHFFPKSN
# ALR inh – inhibitors of human sulfhydryl oxidase ALR; purified ALR, DTT oxidation, H2O2 HRP-luminol luminescence; P55789; 290,000 compounds, 3.8% hits; inhibition, % (concentration not given with the values);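 active = mean replicate inhibition above about 79%, with every replicate also reaching it, limit read from the data; inconclusive = only one of the two criteria met; inactive = mean below limit and not every replicate reaching it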
# Target sequence (P55789 whole entry, looked up): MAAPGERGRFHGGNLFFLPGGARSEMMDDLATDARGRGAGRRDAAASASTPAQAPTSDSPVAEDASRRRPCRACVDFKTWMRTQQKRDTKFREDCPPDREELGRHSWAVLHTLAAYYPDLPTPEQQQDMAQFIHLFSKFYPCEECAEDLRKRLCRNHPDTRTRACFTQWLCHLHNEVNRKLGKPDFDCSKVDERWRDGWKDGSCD
# * marks the source's active call; other numbers are inactive results; ? = inconclusive; . = no result shown; [ ] = remark or other dose. In the library only some 4.1% were active in any assay of this set; here they are far more common.
SMILES,HIV Env fusion,CFTR F508del cor,NSD2 inh,PglD inh,CASP6 VEID inh,ALR inh
CC(=O)Nc1ccc(C(=O)OCC(=O)NC(=O)NCc2ccccc2)cc1,71*,.,1,1,6,.
Cc1noc(C)c1C(=O)NCCCc1ccccc1,-9,.,-10,2,.,-9
CCOC(=O)c1c(NC(=O)C2C3C=CC(C3)C2(C)C(=O)O)sc2c1CCCC2 (stereo not given),-2,.,-1,.,.,91*
Cc1cc(Nc2ccccc2C(=O)O)n(-c2cccc(Cl)c2)n1,-2,0,1,.,4,98*
Cc1ccc(NC(=O)c2nc(S(=O)(=O)Cc3ccccc3)ncc2Cl)cc1,1,?,-3,0,4,1
C[C@@H]1CCCCO[C@@H](CN(C)S(=O)(=O)c2cccs2)[C@H](C)CN([C@H](C)CO)C(=O)c2cc(NC(=O)Nc3ccccc3)ccc2O1,17[16.7 µM],1,.,0,-1,.
CC(C)NC(=O)Nc1ccc2c(c1)C(=O)N([C@@H](C)CO)C[C@H](C)[C@@H](CN(C)CC1CCCCC1)OCCCC[C@H](C)O2,-3[16.7 µM],1,.,-16,-2,.
O=C(CCl)N(c1ccccc1)c1c[nH]c2ccccc12,.,.,6,.,.,62
CCOc1ccc(NC(=O)CSc2nc(=O)n(Cc3ccccn3)c3c2CCC3)cc1,.,-2,-2,-4,0,?
COCC(=O)N1CC2(C1)[C@@H](c1ccccc1)[C@@H](CO)N2C(=O)c1ccccc1,.,-2,.,.,-4,.
C[C@@H]1CN([C@H](C)CO)C(=O)c2c(c3ccccc3n2C)-c2ccccc2CO[C@H]1CN(C)C(=O)Cc1ccccc1,-32,3,.,-1,5,.
C[C@H]1CN([C@@H](C)CO)C(=O)Cc2cc(NC(=O)Cc3cn(C)c4ccccc34)ccc2O[C@H]1CN(C)S(=O)(=O)c1ccccc1,67*[16.7 µM],0,.,3,0,.
C[C@@H]1CN([C@H](C)CO)C(=O)c2cc(NC(=O)Cc3ccccc3)ccc2O[C@@H](C)CCCCO[C@@H]1CN(C)Cc1ccc2c(c1)OCO2,-26[16.7 µM],4,.,-5,.,.
Nc1ccc2c(c1)N1CCN=C1S2,6,.,0,0,.,88*
CCOC(=O)CC1C(=O)NCCN1S(=O)(=O)c1cccc(C(F)(F)F)c1 (stereo not given),-2,2,0,0,42*,4
Nc1nonc1NC(=O)CSc1nc2ccccc2s1,.,.,0,-1,.,98*
CC1(C)CC(=O)C=C(Nc2ccccc2N)C1,-1,1,-3,-4,-2,99*
COc1ccc(N(CC(=O)NCCSCc2ccc(Cl)cc2)S(C)(=O)=O)cc1Cl,121*,3,-2,-11,2,-3
O=C(NCCc1ccccc1)C1CCN(S(=O)(=O)c2cccs2)CC1,.,.,1,3,.,-3
CC(/C=N/Nc1nc2ccccc2[nH]1)=C\c1ccccc1,-271,5,0,.,36*,.
O=C(C[C@H]1CC[C@H](NC(=O)CN2CCOCC2)[C@H](CO)O1)NC1CCCCC1,-16[16.7 µM],-1,.,2,2,.
COc1ccc(OC)c(C2C3=C(COC3=O)Nc3cc4c(cc32)OCO4)c1 (stereo not given),-63,.,0,2,.,99*
C[C@H](CO)N1C[C@H](C)[C@H](CN(C)Cc2ccc(C(=O)O)cc2)OCCCC[C@H](C)Oc2ccc(NC(=O)NC3CCCCC3)cc2C1=O,14[16.7 µM],1,.,1,-1,.
CN(C)CCCN1c2ccccc2Sc2ccc(Cl)cc21,-33,1,.,1,1,98*
CCC(=O)Nc1ccc2c(c1)OC[C@@H](C)N(C(=O)Cc1ccccn1)C[C@@H](C)[C@@H](OC)CN(C)C2=O,.,-4,.,0,.,.
SMILES,HIV Env fusion,CFTR F508del cor,NSD2 inh,PglD inh,CASP6 VEID inh,ALR inh
C/C(=N\Nc1ccccn1)c1ccc(Br)s1,-17,0,4,2,-5,99*
Cn1c(CNc2ccc(Br)cc2)nc2ccccc21,-105,1,32,.,2,96*
COc1cc2oc(-c3ccc(O)cc3)cc(=O)c2c(O)c1OC,.,1,.,-7,4,98*
C[C@@H]1CN([C@H](C)CO)C(=O)c2cccc(NS(=O)(=O)c3cccs3)c2O[C@@H]1CN(C)Cc1ccc(C(F)(F)F)cc1,84*[16.7 µM],2,.,-2,-1,.
Cc1[nH]oc(=O)c1N=Nc1c(Cl)cccc1Cl,-22,.,1,.,.,92*
Cc1cccc2c(N=Nc3ccc(S(=O)(=O)Nc4ccc(Cl)cc4)cc3[N+](=O)[O-])c(O)[nH]c12,12,9.7*,-3,-4,-3,-2
COc1ccccc1S(=O)(=O)N1CC[C@H]2[C@H](CO)Nc3ccc(-c4ccccc4F)cc3[C@H]21,.,2,.,-4,-3,.
O=C(Nc1ccc(Cl)c(Cl)c1)N[C@H]1CC[C@@H](CCNC(=O)c2ccc(F)cc2)O[C@@H]1CO,18[16.7 µM],1,.,8,3,.
CN1CCN(CCCNC(=O)c2cc3c(-c4ccc(Cl)cc4)nn(C)c3s2)CC1,-61,0,.,-5,-10,.
C[C@H](CO)N1C[C@H](C)[C@H](CN(C)S(=O)(=O)c2cccs2)OCCCC[C@H](C)Oc2ccc(NC(=O)Nc3cccc4ccccc34)cc2C1=O,16[16.7 µM],-4,.,0,.,.
CC1(C)CC2CC(C)(CN2S(=O)(=O)c2cccc(C(=O)OCC(=O)NC(N)=O)c2)C1 (stereo not given),91*,-4,-2,1,7,-10
N#C/C(=C\c1ccc(C#N)cc1)C(=O)c1ccccc1,6,-1,0,-7,0,93*
O=C1c2cccc3c(O)ccc(c23)C(=O)N1Cc1ccco1,0,27*,.,2,1,.
Cc1cccc(S(=O)(=O)Nc2cccc3c2C(=O)c2ccccc2-3)c1,11,.,15,-5,.,20
CNC[C@H]1Oc2ncc(Br)cc2C(=O)N([C@@H](C)CO)C[C@@H]1C,-9[16.7 µM],-5,.,.,.,.
COc1ccc(C(C)=O)cc1CSCCC(=O)O,.,.,2,-2,.,98*
O=C(C[C@H]1CC[C@@H]2[C@H](COC[C@H](O)CN2C(=O)c2ccccn2)O1)NC1CCC1,.,2,.,-1,7,.
CCOc1cc(NC(=O)c2ccccn2)c(OCC)cc1NC(=O)c1ccccc1,9,0,0,.,0,-5
C[C@@]12C(=O)N(c3cccc(F)c3)C(=O)N1[C@H](c1ccc(F)cc1)[C@@H]1C(=O)N(C3CCCCC3)C(=O)[C@@H]12,.,.,.,-4,.,.
CC(C)(C)OC(=O)CN1C(=O)S/C(=C\c2ccc(-c3cccc(C(=O)O)c3)o2)C1=O,.,.,.,.,.,97*
